From PubChem BioAssay
In the library only some 31% were active in any assay of this set; here they are far more common.
CYP2C9 activ: increases human cytochrome P450 2C9 activity. 96,000 tested, 1.4% active. P11712. activation factor at 5 µM. recombinant CYP2C9, luciferin-H conversion, luminescence; active compounds read high; factor 1 = untreated enzyme, 0 = blocked. AID 1024;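 active means activation factor of 2 or more for CYP2C9 at a 5 µM dose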
CYP2C19 inhib: human CYP2C19 inhibition. P33261. 96,000 tested, 21% active. CYP2C19 Supersomes, luciferin-H EGE luminescence, 30 min. inhibition, % at 5 µM;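 active means CYP2C19 inhibition above a set limit at 5 µM in the primary screen, cut at about 50% in these data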
CYP2C9 inhib: blocks human cytochrome P450 2C9; P11712; CYP2C9 Supersomes, luciferin-H conversion, luminescence; inhibition, % at 5 µM; 96,000 tested, 20% active; AID 777;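 active means blocking of liver enzyme CYP2C9 beyond about 50% at 5 µM, limit read from the data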
CYP2C19 act: increases human CYP2C19 enzyme activity. activation factor at 5 µM. recombinant CYP2C19, luciferin-H EGE luminescence; active compounds read high; 0 = fully inhibited enzyme, 1 = untreated enzyme. 96,000 tested, under 10 active. P33261;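 active means activation factor of at least 2 at 5 µM in the primary screen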
PLAP activator: activators of human placental alkaline phosphatase | activation fold at 20 µM | purified PLAP enzyme, luminescent substrate read-out; active compounds read high | P05187 | 96,000 tested, 1.2% active | AID 696; in the data active means activation fold above about 2
Target sequence (P05187 whole entry, looked up): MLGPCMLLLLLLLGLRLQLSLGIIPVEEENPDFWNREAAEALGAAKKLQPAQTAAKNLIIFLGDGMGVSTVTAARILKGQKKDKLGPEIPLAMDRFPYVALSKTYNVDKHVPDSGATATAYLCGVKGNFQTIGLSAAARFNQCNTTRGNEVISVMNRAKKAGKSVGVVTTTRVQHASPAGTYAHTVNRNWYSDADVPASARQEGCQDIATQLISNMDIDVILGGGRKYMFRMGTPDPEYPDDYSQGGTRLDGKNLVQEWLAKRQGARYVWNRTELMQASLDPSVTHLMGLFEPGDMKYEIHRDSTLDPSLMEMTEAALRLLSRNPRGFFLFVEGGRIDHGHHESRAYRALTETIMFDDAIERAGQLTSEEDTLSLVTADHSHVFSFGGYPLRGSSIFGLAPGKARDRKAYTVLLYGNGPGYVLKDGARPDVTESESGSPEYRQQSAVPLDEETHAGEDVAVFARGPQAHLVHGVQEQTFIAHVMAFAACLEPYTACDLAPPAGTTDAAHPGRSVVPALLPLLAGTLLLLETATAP
Each line names hits and unclear results; the compound was inactive in the other large screens.

CSc1ccc(/C=C/C(=O)c2ccc(NC(C)=O)cc2)cc1	CYP2C19 inhib 51
CCOC(=O)C(C)(C)Sc1nc2c(cnn2-c2ccc(Cl)cc2)c(=O)[nH]1	CYP2C9 inhib 76
COc1cc(C(=O)N(Cc2cccc(Cl)c2)C2CCS(=O)(=O)C2)cc(OC)c1OC (stereo not drawn)	none
NC(=O)C1CCN(c2nc(C3CC3)nc3c2nnn3Cc2ccccc2Cl)CC1	none
COc1cc(NC(=O)c2cc3sccc3n2C)cc(OC)c1	CYP2C19 inhib 86.0, CYP2C9 inhib 79.9
COc1ccc(C(=O)Nn2c(SCC(=O)NCC3CCCO3)nc3ccccc3c2=O)cc1 (stereo not drawn)	CYP2C9 inhib 60.0
Cc1ccnc(N2C(=O)C3C4CC(C(Br)C4Br)C3C2=O)c1 (stereo not drawn)	none
Cc1cc(C)nc(N2CCC(C(=O)Nc3ccc4c(c3)CCC4)CC2)n1	none
CNc1oc(-c2ccc(OCc3ccccc3)cc2)nc1C#N	CYP2C9 activ 2.2
COc1cccc(CNc2nc3nc(C)cc(C)n3n2)c1	none
CCN(CCCNC(=O)CCc1nc(-c2ccc(C)cc2)no1)c1cccc(C)c1	CYP2C9 inhib 52
O=C(O)C1CCCCC1C(=O)NCCc1c[nH]c2ccccc12 (stereo not drawn)	CYP2C19 inhib 75
COC(=O)c1ccc(NC(=O)CN(Cc2ccc(Cl)cc2)S(C)(=O)=O)cc1	CYP2C19 inhib 94.6, CYP2C9 inhib 81.6
O=C1CCN(N=Nc2cccc(Cl)c2)N1	none
COc1ccccc1CN(Cc1cc2c(C)ccc(C)c2[nH]c1=O)Cc1nnnn1Cc1ccco1	CYP2C19 inhib 60, CYP2C9 inhib 80
COc1ccc(C2C(C(=O)NCc3ccccc3)=C(C)Nc3ncnn32)cc1OC (stereo not drawn)	none
Cc1ccc(S(=O)(=O)NCC(=O)N2CCOCC2)cc1	none
CCNC(=O)/N=C1/NC(=O)C(C(C)C)O1 (stereo not drawn)	none
CC1=C(C(=O)Nc2cc(C)ccc2C)C(c2cccs2)NC(=S)N1 (stereo not drawn)	none
CCOP(=O)(c1c(F)c(F)c(F)c(F)c1F)C1(O)CCCCC1 (stereo not drawn)	none
COc1ccccc1NC(=O)c1cnc2n(c1=O)CCS2	none
CCOC(=O)N1CCC(N2C(=O)c3ccccc3C2Nc2ccc(Cl)cn2)CC1 (stereo not drawn)	CYP2C19 inhib 58, CYP2C9 inhib 58
CCn1c(SCc2ccccc2Cl)nc2ccccc21	none
CCOc1ccc(C2N(c3cc(Cl)ccc3OC)C(=O)C3CCCN32)cc1OC (stereo not drawn)	CYP2C19 inhib 72
O=C(COc1ccc(Cl)cc1Cl)NCCC1=CCCCC1	none
COC(=O)COc1cccc(NS(=O)(=O)c2ccc(NC(C)=O)cc2)c1	none
COc1ccc(-n2cnnc2SCc2ncc(-c3ccccc3)o2)cc1	CYP2C19 inhib 66
CCOC(=O)c1cccc(NC(=O)COC)c1	none
O=C1OCCC1Sc1nnnn1-c1ccccc1 (stereo not drawn)	CYP2C19 inhib 87.9
CN1CC2=Cc3ccccc3OC23Oc2ccccc2C=C3C1	CYP2C19 inhib 54, CYP2C9 inhib 58
COC(=O)c1ccc(C)c(N(CCO)CCO)c1	none
COc1cccc(-n2c(SCC(=O)NCCC3=CCCCC3)nc3n[nH]c(C)c3c2=N)c1	none
Cc1ccc(S(=O)(=O)N(C)CCCC(=O)NCc2ccc3c(c2)OCO3)cc1	CYP2C19 inhib 82, CYP2C9 inhib 76
COc1ccc(CNC(=O)c2cccs2)cc1	CYP2C19 inhib 94
CCCCNC(=O)CCCn1c(=O)c2ccccc2n(CC(=O)NCCC2=CCCCC2)c1=O	CYP2C19 inhib 67, CYP2C9 inhib 72
CCN(CC)c1ncccc1C(=O)NCc1cccs1	CYP2C19 inhib 99, CYP2C9 inhib 65
CC(CCc1ccccc1)NC(=O)c1cc2sccc2n1C (stereo not drawn)	none
COc1ccccc1NC(=O)c1nc[nH]c1C(=O)Nc1ccccc1OC	none
Cc1c(NC(=O)c2cc(=O)[nH]c(=O)[nH]2)c(=O)n(-c2ccccc2)n1C	none
Cc1ccc2c(c1)C(c1ccc(F)cc1)N(C(=O)C1CC1)CC(=O)N2 (stereo not drawn)	none
COc1ccc(S(=O)(=O)N(CC(=O)N2CCN(C)CC2)c2ccc(C)cc2)cc1OC	none
COc1ccc(NC(=O)N(CCN2CCCC2)Cc2cc3cc(OC)c(OC)cc3[nH]c2=O)cc1	CYP2C9 inhib 75
COc1ccccc1-c1cc(C(=O)NCc2cccs2)no1	CYP2C9 activ 2.3
Cc1ccc(OCC(=O)NNC(=O)C2CCN(c3ncccn3)CC2)cc1	PLAP activator 2
CCn1c(SCc2ccc(F)cc2)nnc1-c1nn(-c2ccccc2)ccc1=O	none
Cc1ccc(S(=O)(=O)CC(c2ccccc2)N2CCOCC2)cc1 (stereo not drawn)	CYP2C19 inhib 57
CCOC(=O)C(NS(=O)(=O)c1ccc(Br)cc1)C(C)C (stereo not drawn)	CYP2C19 inhib 89
CCC(=O)N1CCN(c2ccc(NC(=O)c3ccc(-c4ccccc4)cc3)cc2)CC1	none
CN(CCOc1ccc(Cl)cc1)c1ccc(S(=O)(=O)N2CCCCC2)cn1	none
Cc1ccc(-c2n[nH]c(=S)n2Cc2ccccc2)cc1	none
Cc1ccc(OCc2nc(-c3ccccn3)no2)cc1	none
O=C(O)CN1C(=O)Nc2ccc(Br)cc2C1c1ccccc1 (stereo not drawn)	none
CC(=O)Nc1ccc(Oc2nc(C)cc(C)n2)cc1	none
COc1cc(NC(=O)Cn2nc(Cc3cccnc3)c3ccccc3c2=O)cc(OC)c1OC	CYP2C19 inhib 54.3, CYP2C9 inhib 61.6
Cc1ccnc(NS(=O)(=O)c2ccc(CC(C)C)cc2)c1	CYP2C19 inhib 71.5
Cc1ccc(CNC(=O)c2ccccc2NS(C)(=O)=O)cc1	CYP2C19 inhib 55.3, CYP2C9 inhib 54.3
CCCC(O)(CCN(C)C)c1ccc(OC)cc1 (stereo not drawn)	none
CS(=O)(=O)NCCCNc1ccc(Cl)cc1[N+](=O)[O-]	CYP2C19 inhib 66
COc1ccccc1N1CCN(C(=O)CCNS(=O)(=O)c2ccc(Br)s2)CC1	CYP2C9 inhib 80.0
COc1cccc(CNCc2ccccn2)c1OC	CYP2C19 inhib 73.5
Cc1cccc(NC(=O)C2CCCN(S(=O)(=O)c3cccc4cccnc34)C2)c1 (stereo not drawn)	CYP2C19 inhib 80.9
O=C(Nc1nccs1)C1Cc2ccccc2CN1S(=O)(=O)c1ccc(F)cc1 (stereo not drawn)	CYP2C19 inhib 61
Cc1cc2c(ncn2C(C)C)c(N)c1C	none
CCOC(=O)c1[nH]c(CSc2nnnn2-c2ccccc2C)c(C(=O)OCC)c1C	CYP2C9 inhib 54
c1ccc(CCc2nc(-c3ccccc3)no2)cc1	none
O=C(C1CCCCC1)N(Cc1nc2sc3c(c2c(=O)[nH]1)CCCC3)Cc1cccs1	CYP2C9 inhib 61.6
CCCCOCCCn1cnc2c([nH]c3cc(OC)ccc32)c1=O	none
CC1=N/C(=C\c2ccc([N+](=O)[O-])cc2)C(=O)N1c1cc(Cl)ccc1C	none
Cc1ccc(-n2c(C)cc(/C=N/NC(=O)c3ccc(CN4CCOCC4)cc3)c2C)cc1	none
Cc1onc(-c2c(F)cccc2Cl)c1C(=O)N1CCc2ccccc2C1	CYP2C19 inhib 96, CYP2C9 inhib 68
CO/N=C(\c1nonc1N)N1CCN(c2ccc([N+](=O)[O-])cc2Cl)CC1	none
Cc1cccc(NC(=O)C2CCN(S(=O)(=O)c3cccc4nsnc34)CC2)n1	none
